High-throughput results from PubChem.
Compounds with a hit are over-represented: about 6% of the library has one in this group of screens.
PLK1 PBD inh – PLK1 (human) polo-box domain binding inhibition; AID 720504; Potency, µM, inactives show max response, negative = inhibition, actives largely listed as inhibitors; 360,000 tested, 2.8% active; Plk1 PBD binding of FITC phosphopeptide, fluorescence polarization; further: series mostly up to about 57 µM; nearly all actives have a fitted effect of over 65% in size
Target sequence (P53350 whole entry, looked up, the tested form may be a part): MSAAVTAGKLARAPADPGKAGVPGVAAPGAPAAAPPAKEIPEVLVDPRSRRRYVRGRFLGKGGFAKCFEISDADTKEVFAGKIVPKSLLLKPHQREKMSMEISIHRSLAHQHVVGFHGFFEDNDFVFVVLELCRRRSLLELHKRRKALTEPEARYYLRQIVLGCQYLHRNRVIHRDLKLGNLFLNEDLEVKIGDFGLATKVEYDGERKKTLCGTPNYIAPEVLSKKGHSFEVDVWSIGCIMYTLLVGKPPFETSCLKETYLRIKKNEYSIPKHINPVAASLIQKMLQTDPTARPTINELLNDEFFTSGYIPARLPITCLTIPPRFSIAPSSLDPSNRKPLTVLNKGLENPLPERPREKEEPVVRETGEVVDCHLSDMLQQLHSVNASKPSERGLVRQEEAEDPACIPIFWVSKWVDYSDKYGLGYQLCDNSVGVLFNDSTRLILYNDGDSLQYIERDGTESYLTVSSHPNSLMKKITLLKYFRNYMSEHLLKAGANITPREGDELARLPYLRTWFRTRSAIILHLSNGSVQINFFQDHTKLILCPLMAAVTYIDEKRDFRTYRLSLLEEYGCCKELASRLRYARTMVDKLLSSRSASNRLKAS
Sfp PPTase inh – blocks B. subtilis Sfp PPTase activity; AID 1490; 310,000 tested, 3.5% active; Q9F4F7; Potency, µM, inactives show largest response in the series, negative = inhibition, usual class: inhibitors; Biochemical Sfp PPTase activity, qHTS;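 further: the enzyme is Sfp with the accession as filed and its product quenches rhodamine fluorescence; 0% = enzyme reaction without inhibitor and -100% = no enzyme wells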
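Sfp 15 nM + cpd, 15 min RT; start w/ rhodamine-CoA 5 uM, BHQ-2-YbbR 12.5 uM (final); 50 mM Hepes pH 7.6, 10 mM MgCl2, 0.01% NP-40, 0.01% BSA; read 525/598 nm at 0 and 30 min.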
Tau ThT inhib – inhibitors of human tau fibril formation, thioflavin T binding; P10636; recombinant tau K18 P301L, heparin-induced fibrillization, ThT fluorescence; Potency, µM (top dose mostly 57.4 µM), without a hit: at the highest dose activity, negative = inhibition, usual class: inhibitors; 270,000 tested, 2.1% active; AID 1460; further: nearly all actives have a fitted effect of over 55% in size
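ThT emission at 510 nm, taken 1 hr after adding 30 uM dye, quantifies aggregates formed when 20 uM heparin acts on human tau K18 P301L for 6 hr at 37 C.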
VDR inhibitor – blocks the human vitamin D receptor. Potency, µM, without a hit: max response, negative = inhibition, usual class: inhibitors. 400,000 tested, 0.93% active. VDR-SRC2-3 peptide fluorescence polarization, 2 h. P11473. AID 504847
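Reagent solutions, kept cold and dark, are dispensed first; compounds are then pinned in at 23 nl, plates briefly spun, and incubated 2 h at ambient temperature. Inhibition of VDR–SRC2-3 peptide binding is read by fluorescence polarization.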
Tau fluor cs – counter-screen for tau fibril formation inhibitors; tau K18 P301L Alexa594 fluorescence, heparin fibrillization; Potency, µM (doses to about 57.7 µM), without a hit: top-dose activity change, negative = decrease; 280,000 tested, 0.93% active; further: nearly all actives have a fitted effect of over 55% in size
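Human tau K18 P301L (15 uM unlabeled, 0.24 uM Alexa 594-labeled) in 100 mM sodium acetate pH 7 with 20 uM heparin, 6 hr at 37 C. ThT 30 uM added, 1 hr ambient; Alexa 594 FP and total fluorescence read at 555/632 nm.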
Tau fibril FP – inhibitors of human tau fibril formation; Potency, µM (doses to about 57.7 µM), for inactives: at the highest dose activity, negative = inhibition, most hits filed as inhibitors; K18 P301L tau heparin fibrillization, Alexa594 FP, 6 h; P10636; 280,000 tested, 0.39% active; further: nearly all actives have a fitted effect of over 55% in size
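Recombinant K18 P301L […], labeled with Alexa 594 at 0.24 uM over 15 uM unlabeled; heparin inducer 20 uM final; 37 C, 6 hr; FP endpoint.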
Numbers without * were called inactive; ? = inconclusive; . = not tested or not shown; ! = a repeat was not active; [ ] = dose if it differs, or a comment. The call rests on the fitted dose curve; in most records, active means well fitted curve in the direction sought with a large enough effect; inconclusive means small, poorly fitted or top-dose-only effect, or another doubt; inactive means no such curve, though single readings can be large; an effect the other way counts as inactive or inconclusive. Unless noted, on the % scale 0 is the no-effect control and ±100 the full control effect; potency means the concentration at half of the fitted maximal effect.

SMILES	PLK1 PBD inh	Sfp PPTase inh	Tau ThT inhib	VDR inhibitor	Tau fluor cs	Tau fibril FP
N#CCN(CC#N)C(=O)C1c2ccccc2Oc2ccccc21	24µM*	9%	.	-15%	.	.
COc1ccc(-c2noc(CN(C(=O)COc3cc(C)c(Br)c(C)c3)C(C)C)n2)cc1	.	.	-5%	-1%	-20%	0%
Cc1nn(-c2ccccc2)c2c1C(c1ccccc1)C(C#N)=C(N)O2 (stereo not drawn)	27µM*	8%	?	-14%	-18%	5%
C/C(=N/NC(N)=S)c1ccccc1[N+](=O)[O-]	-5%	22µM*	-9%	-5%	-8%	-9%
CNC(=O)CSc1nc2nn(-c3ccccc3)c(=O)c-2c2n1CCCCC2	-1%	7%	-8%	11%	1%	6%
Cc1ccc(F)c(S(=O)(=O)NC(=O)C2(C)CCN2C(=O)C/C=C/c2ccccc2)c1 (stereo not drawn)	-11%	.	.	.	.	.
CC1=NN(c2ccc(C)cc2C)C(=O)C1C(c1cccc(O)c1)C1C(=O)N(c2ccc(C)cc2C)N=C1C (stereo not drawn)	27µM*	-4%	?	?	-8%	-10%
CN1CCN(C(=S)NC(=O)c2ccc(S(=O)(=O)N3CCOCC3)cc2)CC1	?	45µM*	2%	-17%	7%	-2%
COC(=O)C1(C(=O)OC)C/C=C\Cc2ccccc2[C@@H]1C[N+](=O)[O-]	.	-16%	-3%	-17%	-5%	-14%
CN(C)CC(C)(C)CNS(=O)(=O)c1ccc(Cl)c(Cl)c1	19µM*!	3%	-2%	-23%	-3%	3%
O=C(Nc1ccccc1)C12CC1/C(=N\O)c1ccccc1O2 (stereo not drawn)	.	2%	-5%	3%	-16%	-3%
CO[C@H]1COC(=O)CCC[C@@H](C)[C@H](OC)COC(=O)[C@H]2CCCN2C(=O)C/C=C\[C@@H]1C	.	-6%	-21%[11.5 µM]	.	-19%[11.6 µM]	0%[11.6 µM]
CC(/C=N/n1c(-c2ccccc2)n[nH]c1=S)=C\c1ccco1	-28%	?	?	2%	-21%	0%
Nc1nn(-c2ccccc2)c(N)c1N=Nc1ccc2c(c1)OCO2	-7%	14%	1.8µM*	7%	?	3%
COCCCN(C(=S)Nc1cc(Cl)cc(Cl)c1)C(C)c1ccccn1 (stereo not drawn)	17µM*	25µM*	?	?	-29%	-6%
O=C(CC[C@H]1O[C@@H](n2cnc3c(NC(=O)c4ccccc4)ncnc32)[C@H](O)[C@@H]1O)NCc1ccco1	-3%	.	.	.	.	.
O=C(C=Cc1ccccc1)c1cc(Br)ccc1O	-22%	.	.	?	.	.
CC1CCN(C2CCN(S(=O)(=O)c3ccc(C(F)(F)F)cc3)CC2)CC1	-9%	3%	.	-19%	.	.
c1nc(SSc2ncnc3nc[nH]c23)c2[nH]cnc2n1	0.84µM*	.	.	25µM*	.	.
NC(=O)CCC(NS(=O)(=O)c1ccc(Cl)cc1)C(=O)NCC1CCCCC1 (stereo not drawn)	11µM*	-1%	.	?	.	.
COc1cccc(Cn2c(Cn3c(-c4cnccn4)nc4ccccc43)nc3ccccc32)c1	-7%	.	.	.	.	.
COc1ccc2nc(NC(=O)Nc3ccccc3)sc2c1	-7%	21%	?	2%	?	-14%
CCCCCn1c(=O)c2c(nc3n2CCN3c2ccc(Br)cc2)n(C)c1=O	.	.	0%	13%	-6%	5%
COc1ccc(OCC(O)CNc2ccc(Br)cc2)cc1 (stereo not drawn)	-6%	?	?	-3%	18µM*[quencher]	14%
CCn1cc(C(=O)NC(C)c2ccccc2)c(=O)c2cc(S(=O)(=O)N3CCc4ccccc4C3)ccc21 (stereo not drawn)	.	.	6%	1%	-15%	-5%
COc1cc(NC(=O)c2ccco2)c(OC)cc1NC(=O)Nc1cccc(Cl)c1	?	-11%	?	3%	13µM*[quencher]	9%
